Only a selection was taken, and hits are over-represented in it overall.
KDM5B inhibitor: KDM5B demethylase inhibition; Q9UGL1; KDM5B demethylase, FDH-coupled NADH fluorescence (FDH is formaldehyde dehydrogenase); Potency, µM (titrated, usually from 57.7 µM), usual class: inhibitors; 220,000 compounds, 2.6% hits; AID 1347165; active = well fitted inhibition curve with a large enough effect; also: 0% is about no effect; nearly all actives have a fitted effect of over 70% in size
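Inhibition is measured as reduced NADH fluorescence generation from FDH coupling to formaldehyde release. Truncated KDM5BΔAP at 200 nM final acts on H3K4me3 peptide (12.5 µM in substrate mix) in pH 7.5 HEPES buffer with Tween-20, 30 min, room temperature.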
An asterisk follows results filed as active. Potency is read from the fitted curve at half-maximal effect.

Screening COc1ccc(CCC(=O)NCC(=O)N2CCCCCNC(=O)CC2c2ccccc2)cc1 (stereo not given) returned KDM5B inhibitor inactive.
`CN(CCc1noc(COc2cccc(F)c2)n1)C(=O)c1ccccc1C(F)(F)F` gave KDM5B inhibitor inactive.
Screening CCCCNC(=O)c1ccc2c(c1)N(C(=O)c1ccc(F)cc1)CC2 returned KDM5B inhibitor inactive.
O=C(Nc1cccc(-n2cccn2)c1)C1CCCN(Cc2cccc(F)c2F)C1 (stereo not given) was read as KDM5B inhibitor inactive.
`CCCCN(C)C(=O)c1cn2ccnc(-c3ccccc3)c2n1` gave KDM5B inhibitor inactive.
`CCCCn1c(=O)[nH]c(=O)c2c1nc(CCC(=O)NC1CCCCCC1)n2CC(C)C` gave KDM5B inhibitor inactive.
`COc1ccc(-c2ccccc2NC(=O)C2CCCN(CC=C(C)C)C2)cc1` (stereo not given) gave KDM5B inhibitor inactive.
For Cc1ccc(CN2CCC3(CC2)CN(c2ccncn2)CC3CO)o1 (stereo not given) the results were KDM5B inhibitor inactive.
Cc1ccc(-c2nn(CC(=O)N3CCN(C)CC3)c(=O)c3ccccc23)cc1 was read as KDM5B inhibitor inactive.
For Cc1ccc(C(C(=O)N2CC(n3nc(C)cc3C)C2)N(C)C)cc1 (stereo not given) the results were KDM5B inhibitor inactive.
Screening O=c1cc(CN2CCN(S(=O)(=O)c3ccccc3)CC2)c2cc(Cl)c(O)cc2o1 returned KDM5B inhibitor inactive.
Screening COc1ccc(-c2noc([C@@H]3CCCN3C(=O)Cc3ccccc3C)n2)cc1OC returned KDM5B inhibitor 28µM*.
Screening Fc1ccc(CN2CCOC[C@H]2c2ncc(-c3cccc(Cl)c3)[nH]2)cc1 returned KDM5B inhibitor inactive.
For O=c1[nH]c(N2CCOCC2)nc2c1CCN(Cc1ccc(Br)cc1)CC2 the results were KDM5B inhibitor inactive.
CSCc1ccc(C(=O)N2CCN(C(c3ccc(F)cc3)c3ccc(F)cc3)CC2)o1 was read as KDM5B inhibitor inactive.
For O=C(COC(=O)c1n[nH]c2ccccc12)Nc1ccc(OC(F)(F)F)cc1 the results were KDM5B inhibitor inactive.
Screening O=C(CCc1cccnc1)NCc1cccc(C(F)(F)F)c1 returned KDM5B inhibitor inactive.
For Cc1ccc(Nc2nc(C(=O)OCC(=O)c3ccc(Br)cc3)cs2)cc1 the results were KDM5B inhibitor inactive.
`N#CC(/C(=N/S(=O)(=O)c1ccccc1)c1ccccc1)c1nc2ccccc2s1` (stereo not given) gave KDM5B inhibitor inactive.
For CCOc1ccc(CNCc2cccs2)cc1OC the results were KDM5B inhibitor inactive.
Screening O=C(NCc1ccc(F)cc1)c1ccccc1-c1ccccc1 returned KDM5B inhibitor inactive.
Screening CCN1CCN(c2ccc(C(=O)N3CCC(N4CCOCC4)CC3)cn2)CC1 returned KDM5B inhibitor inactive.
Screening Fc1ccc2c(c1)nc1n2[C@@H](CNCc2ccccc2)COC1 returned KDM5B inhibitor inactive.
O=C(Nc1ccccc1)c1ccc2c(c1)OCCN(c1ccccc1)C2 was read as KDM5B inhibitor 28µM*.
`COc1cccc(C(O)c2nc(C(=O)Nc3ccc(OC)c(OC)c3)c(C)o2)c1` (stereo not given) gave KDM5B inhibitor inactive.
O=C(c1ccccc1F)N1CCn2c(nnc2C2CCCNC2)C1 (stereo not given) was read as KDM5B inhibitor inactive.
CC1CCC(NC(=O)C2CC=CCC2)CC1 (stereo not given) was read as KDM5B inhibitor inactive.
Screening CC(C)c1ccc(NC(=S)NCc2ccc(F)cc2)cc1 returned KDM5B inhibitor inactive.
Screening COc1ccc(-c2ccc3nnc(CNC(=O)c4ccco4)n3n2)cc1 returned KDM5B inhibitor 32µM*.
Screening CC1=C[C@@H](CNC(=O)c2ccncc2)[C@H](C(C)C)C[C@H]1Cc1nnc(-c2ccncc2)o1 returned KDM5B inhibitor inactive.
For O=C(c1ccccn1)N1CCC2(CC1)NC(=O)N(Cc1ccc(F)cc1)C2=O the results were KDM5B inhibitor inactive.
Screening CCn1nc(CC(C)C)cc1C(=O)N1C[C@@H](NC(C)=O)[C@H](C(C)C)C1 returned KDM5B inhibitor 35µM*.
For N#Cc1ccccc1-c1ccc(C=O)o1 the results were KDM5B inhibitor inactive.
Cc1c2cnn(CC(=O)NCc3cccs3)c(=O)c2c(C)n1Cc1ccccc1 was read as KDM5B inhibitor inactive.
For COC[C@H]1CCCN1C(=O)CC[C@H]1CNC(=O)[C@@H]2[C@@H](CCN2Cc2ccc(C)cc2)N1C the results were KDM5B inhibitor inactive.
Cc1noc(-c2cn(C3CCN(C(=O)c4cccc(C(F)(F)F)c4)C3)nn2)n1 (stereo not given) was read as KDM5B inhibitor inactive.
`COc1ccc(-c2cc(C(=O)NCC(C)C)c3c(C4CCNC4)nn(C)c3n2)cc1` (stereo not given) gave KDM5B inhibitor 79µM*.
Screening CCC(=O)Nc1ccc2c(c1)nc(Cn1cccn1)n2CC(C)C returned KDM5B inhibitor inactive.
O=C(NCCc1ccccn1)c1ccc(F)cc1 was read as KDM5B inhibitor inactive.
For CC(=O)N1CCC(C(=O)NCC2CCN(c3cc(-c4ccc(Cl)cc4)[nH]n3)CC2)CC1 the results were KDM5B inhibitor inactive.
`COc1ccc(CN(C)c2ccc(-c3nc(-c4ccccc4)no3)cc2[N+](=O)[O-])cc1` gave KDM5B inhibitor inactive.
COc1ccc(-c2noc([C@@H]3CCCN3C(=O)Cc3ccc(C)cc3)n2)cc1 was read as KDM5B inhibitor inactive.
COc1cccc(C(=O)NC2CCN(c3nnc4ccccn34)CC2)c1 was read as KDM5B inhibitor 28µM*.
COc1cc(Br)c(/C=C(/C#N)C(=O)C(C)(C)C)cc1OC was read as KDM5B inhibitor inactive.
O=C(NCc1cccnc1)c1nc(-c2ccccc2)cc2[nH]ccc12 was read as KDM5B inhibitor 35µM*.
COc1ccccc1-c1nc(C(=O)NCc2cccnc2)n2ccncc12 was read as KDM5B inhibitor 79µM*.
Screening CCc1cc2c(=O)c(-c3cnn(-c4ccccc4)c3)c(C(F)(F)F)oc2cc1O returned KDM5B inhibitor inactive.
Cc1nc2cccnc2n1-c1cccc(C(=O)NCCN(C)C)c1 was read as KDM5B inhibitor inactive.
Screening CC(C)CNC(=O)C(C)(C)Oc1nn(C(C)C)c2ccc(CN3CCOCC3)cc12 returned KDM5B inhibitor 35µM*.
Screening CCN(CC)S(=O)(=O)c1ccc(S(=O)(=O)Nc2cccc(S(N)(=O)=O)c2)cc1 returned KDM5B inhibitor inactive.
For CC(NC(=O)c1ccc2nccn2c1)c1ccc(F)cc1 (stereo not given) the results were KDM5B inhibitor 35µM*.
COc1ccccc1N1CCN(C(=O)c2cc(NC(=O)C(C)C)cc3nc(C)ccc23)CC1 was read as KDM5B inhibitor inactive.
Screening COc1cccc(Oc2c(C(F)(F)F)oc3cc(OC(C)=O)ccc3c2=O)c1 returned KDM5B inhibitor inactive.
Screening COc1cccc(C(O)c2nc(C(=O)NCc3ccco3)c(C)o2)c1 (stereo not given) returned KDM5B inhibitor inactive.
`O=C(NCc1cc2n(n1)CCNC2)C1CCCN(c2ccccn2)C1` (stereo not given) gave KDM5B inhibitor 32µM*.
Screening Ic1ccc(-c2nc(-c3ccccn3)no2)cc1 returned KDM5B inhibitor inactive.
For CC(C)(C)c1ccc(C(=O)NCCc2ccccn2)cc1 the results were KDM5B inhibitor inactive.
Screening Cc1cc(C)c(NC(=O)c2nn(C)c(=O)c3ccccc23)c(Cl)c1 returned KDM5B inhibitor inactive.
